# Screening data (PubChem BioAssay)
# Sfp inh: qHTS Assay for Inhibitors of Bacillus subtilis Sfp phosphopantetheinyl transferase (PPTase). 4'-phosphopantetheinyl transferase ffp (Bacillus subtilis), Q9F4F7. Biochemical Sfp PPTase activity, qHTS. Potency, µM, for the others: largest response in the series, negative = inhibition, usual class: inhibitors. 3.5% of 310,000 active. AID 1490, 2009;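 further: the enzyme is Sfp with the accession as filed and its product quenches rhodamine fluorescence; 0% = enzyme reaction without inhibitor and -100% = no enzyme wells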
#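 After 15 min at room temperature with compound, 15 nM Sfp received 5 uM rhodamine-CoA plus 12.5 uM BHQ-2-ybbR (50 mM Hepes pH 7.6, 10 mM MgCl2). Rate came from the fluorescence difference over 30 min, ex 525/em 598 nm.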
# G9a block: qHTS Assay for Inhibitors of Histone Lysine Methyltransferase G9a; G9a H3K9 monomethylation, AlphaScreen, 2 h; Potency, µM (highest dose often 102 µM), for inactives: at the top dose activity, negative = inhibition, hits mostly inhibitors; 8.8% of 350,000 active; AID 504332, 2011; further: on the % scale 0 is the no-effect control and ±100 the full control effect; nearly all actives have a fitted effect of over 75% in size
#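 Readings reflect AlphaScreen signal from monomethyl-H3K9 antibody detection. HMT at 20 nM; substrate b-H3K9 500 nM; cofactor SAM 20 uM; 2 h RT reaction; compounds tested as titrations in qHTS with 15 min preincubation.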
# VDR inh: Inhibitors of the vitamin D receptor (VDR): qHTS; Potency, µM, for the others: max response, negative = inhibition, usual class: inhibitors; 0.93% of 400,000 active; AID 504847, 2011; Vitamin D3 receptor (Homo sapiens), P11473; VDR-SRC2-3 peptide fluorescence polarization, 2 h; further: on the % scale 0 is the no-effect control and ±100 the full control effect
#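 FP read-out; VDR + SRC2-3 coactivator peptide; 23 nl compound by pintool; 2 h RT incubation; reagents held at 4 deg C, protected from light.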
# ALOX12 inh: Primary qHTS assay for inhibitors of human arachidonate 12S-lipoxygenase (ALOX12): Round 2; Potency, µM (doses to about 108 µM), for inactives: at the top dose activity change, negative = inhibition, usual class: inhibitors; AID 1671190, 2021; 1.1% of 580,000 active; purified 12hLO, xylenol orange hydroperoxide absorbance; further: on the % scale 0 is the no-effect control and ±100 the full control effect
# Target sequence (P18054 whole entry, looked up): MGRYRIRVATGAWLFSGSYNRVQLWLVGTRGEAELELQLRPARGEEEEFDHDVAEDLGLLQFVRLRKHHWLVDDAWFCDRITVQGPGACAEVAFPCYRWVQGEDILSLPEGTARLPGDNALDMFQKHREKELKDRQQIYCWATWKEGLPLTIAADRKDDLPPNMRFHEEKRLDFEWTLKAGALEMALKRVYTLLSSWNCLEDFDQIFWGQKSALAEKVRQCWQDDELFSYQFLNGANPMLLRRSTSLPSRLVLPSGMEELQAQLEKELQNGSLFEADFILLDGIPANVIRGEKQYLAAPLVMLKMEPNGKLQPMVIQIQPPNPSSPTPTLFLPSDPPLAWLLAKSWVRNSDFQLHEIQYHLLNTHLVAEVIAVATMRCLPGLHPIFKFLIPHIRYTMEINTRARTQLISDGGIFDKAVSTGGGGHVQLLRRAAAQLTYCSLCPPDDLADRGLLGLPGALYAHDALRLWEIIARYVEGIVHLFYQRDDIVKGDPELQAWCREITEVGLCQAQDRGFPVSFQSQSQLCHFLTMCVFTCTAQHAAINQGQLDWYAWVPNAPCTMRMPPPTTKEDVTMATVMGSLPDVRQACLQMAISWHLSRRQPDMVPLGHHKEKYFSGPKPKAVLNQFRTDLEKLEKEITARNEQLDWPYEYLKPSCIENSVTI
#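 Purified human 12hLO (150 nM final) in 25 mM Hepes, 0.01% Triton X-100, pH 7.0 was preincubated 15 min at room temperature with compound. Then 40 uM arachidonic acid was added, 30 min. Hydroperoxide was read by Fe-XO absorbance ratio 573/405 nm.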
# Glioma ERSR ind: qHTS for Inducers of the Endoplasmic Reticulum Stress Response (ERSR) in Human Glioma: qHTS; Potency, µM, for the others: at the top dose activation, usual class: activators; AID 602332, 2012; U87-MG GRP78 promoter luciferase reporter, 16 h; 0.02% of 420,000 active; further: series mostly up to about 76 µM; % of control where 0% means no effect; nearly all actives have a fitted effect of over 35% in size
#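 Stably transfected U87-MG human glioma cells carrying a GRP78-based luminescent sensor were seeded at 1000 cells/well, pin-dosed with compounds and incubated 16 h. Luciferase reagent was then added, and end-point luminescence was read after 10 min at room temperature.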
# * hit, by the source's call; ? = inconclusive; · = no result shown; ! = not confirmed by another sample; [ ] = another dose, or the depositor's remark. Many of the other results were omitted from the sample, so hits are more common in it than they were. The call rests on the fitted dose curve; in most records, active means well fitted curve in the direction sought with a large enough effect; inconclusive means small, poorly fitted or top-dose-only effect, or another doubt; inactive means no such curve, though single readings can be large; an effect the other way counts as inactive or inconclusive. Potency means the concentration at half of the fitted maximal effect.
SMILES,Sfp inh,G9a block,VDR inh,ALOX12 inh,Glioma ERSR ind
CC(C)CCn1nc(C(=O)OCC(=O)c2ccc3c(c2)NC(=O)CO3)c2ccccc2c1=O,·,·,·,11.2%,·
COc1ccc2c(c1)C(c1ccc(C)o1)=NNC(c1ccccc1)=N2,-9.8%,39.8µM*,36.5%,12.7%,3.2%
C/C(=N\Nc1ccccc1Br)c1ccc(-c2ccccc2)cc1,·,·,·,0.708µM*,·
CC(=O)N1CCC(C(=O)Nc2ccc(Br)cc2F)CC1,·,·,·,4.2%,·
CC(C)(C)c1cc(O)c(C(C)(C)C)cc1O,-13.2%,?,28.2µM*,10.8%[176 µM],39.8µM*!
COc1cc(S(=O)(=O)NCc2ccc(F)cc2)ccc1-n1cnnn1,13.8%,3.3%,-3.0%,-1.3%,-2.0%
Oc1ccc(/C=N/N2CCOCC2)c(O)c1O,10µM*,3.98µM*,?,65.7%,-2.4%
O=C(CC[C@@H]1CNC(=O)[C@@H]2C[C@H](NC(=O)Nc3cccc(Cl)c3)CN12)NCc1ccccc1,·,·,·,-19.1%,·
Cc1cc(C(F)F)nn1CC(=O)NC1C(=O)N2C(C(=O)O)=C(CSc3nnnn3C)CSC12 (stereo not drawn),56.2µM*,35.5µM*,8.5%,-7.7%,-3.7%
C=CCNC(=O)NC(=O)CSc1nc(-c2ccccc2)c(-c2ccccc2)o1,·,·,·,-0.3%,·
Cc1noc(NS(=O)(=O)c2ccc(N/C=C/C(=O)c3ccc4c(c3)OCO4)cc2)c1C,-2.8%,79.4µM*,7.6%,-10.4%,1.8%
CN(C)C[C@@H]1CN(Cc2ccccn2)C[C@H]1NS(=O)(=O)Cc1ccccc1,·,·,·,132.8%,·
CC(C)Cc1c2c([nH]c(=S)c1C#N)CCCC2,2µM*,2.24µM*,?,?,-5.8%
CCOc1ccc(C=NNc2ccc(S(=O)(=O)Nc3ccccc3C(=O)O)cc2[N+](=O)[O-])cc1,·,·,-21.4%,?,-1.4%
NC(=O)c1cc(Cl)ccc1OCc1cccc(C(F)(F)F)c1,·,·,·,25.0%,·
CCOc1ccc(-c2cccc(NS(=O)(=O)c3cc(OC)ccc3OC)c2)nn1,·,·,·,-44.8%,·
Cc1ccc(S(=O)(=O)N/N=C/c2ccccc2O)cc1[N+](=O)[O-],9.5%,?,-3.6%,6.2%,6.5%
COc1ccc(N2C(=O)[C@@H]3[C@H](C2=O)[C@H]2C=CC=NN2[C@@H]3C(=O)Nc2ccc(Cl)cc2)cc1,35.5µM*,7.08µM*,?,?,-4.9%
Cc1[nH]c2ccccc2c1Cc1n[nH]c(=S)n1C,3.3%,2µM*,5.9%,16.6%,-4.7%
COc1ccc(C(CC(=O)N2CCCCC2)c2c(OC)cc(OC)c3c(-c4ccccc4)cc(=O)oc23)cc1 (stereo not drawn),-11.5%,-2.5%[12.7 µM],2.8%,39.8µM*,-3.2%
COC(=O)c1cc(NC(=O)c2cccc(C(F)(F)F)c2)c(=O)oc1C/C=N/OCc1cccc(Cl)c1Cl,0.0%,39.8µM*,-7.6%,?,-4.0%
CC(=O)C1=C(C)N(CC(C)C)C(=S)NC1c1ccc(Br)cc1 (stereo not drawn),·,·,·,39.8µM*,·
COc1cc(NC(=S)NCc2ccco2)cc(OC)c1OC,-6.2%,-19.8%[59 µM],4.7%,2.6%,-1.8%
CCN1CCN(C(=O)c2ccc(Sc3ccccc3Cl)c([N+](=O)[O-])c2)CC1,-11.1%,31.6µM*,-17.7%,-13.1%,-5.3%
CNC(=S)N1CCn2cccc2C1c1ccc(F)cc1 (stereo not drawn),56.2µM*,35.5µM*,0.5%,?,-1.3%
O=C(CC1(O)C(=O)N(CCc2ccccc2)c2ccccc21)c1ccccn1 (stereo not drawn),-7.6%,?,-7.4%,-2.4%,-1.6%
CCN1CCN(C(=O)c2ccc(Cl)c(S(=O)(=O)N(C)c3ccccc3)c2)CC1,·,17.8µM*,4.3%,14.4%,-1.9%
CN(C)S(=O)(=O)c1cccc(Nc2nc(CN3CCOCC3)nc3sc4c(c23)CCCC4)c1,·,·,·,0.1%,·
C/C(=N\Nc1cccc2cccnc12)c1ccc(C)cc1,?,7.08µM*,-18.8%,?,0.4%
O=C(Oc1cccc(C(=O)N2CCOCC2)c1)c1ccc(Br)cc1,13.0%,-9.9%[59 µM],2.3%,-0.8%,-0.4%
